This is an account of results in PubChem BioAssay (NCATS).

Experiment [1] relates to Zika virus NS2B-NS3 protease (linked construct). The experiment can be described thus: Primary screen NINDS Rhodamine qHTS for Zika virus inhibitors (AID 1347160). For activity change, negative = inhibition: % is set by controls: 0 for no effect and ±100 for the full control effect. Note: nearly all actives have a fitted effect of over 55% in size. In outline:
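Aprotinin served as in-plate control. Conditions: 25 nM linked NS2B-NS3, pH 8.0 Tris buffer, titrated compounds, 15 min preincubation and 15 min reaction with 1.5 microM Rhod110 substrate at room temperature.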

Experiment [2] has as its target Glutathione peroxidase 1 (Homo sapiens) (UniProt P07203). The experiment can be described thus: Primary qHTS Assay for Inhibitors of Recombinant Selenoprotein Glutathione Peroxidase 1 (GPX1) (AID 1845191). Note: nearly all actives have a fitted effect of over 65% in size. In outline:
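NADPH consumption tracked by fluorescence at 340/450 nm between t=0 and t=15 min, room temperature. Final mix: 10 nM GPX1, 100 nM glutathione reductase, 1 mM GSH, 0.5 mM NADPH, 0.5 mM cumene hydroperoxide, 0.01% BSA; 30 min compound–enzyme preincubation.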
(In general: In qHTS, concentration-response curves come from the screen itself.)

A short description of experiment [3]: Primary fluorescence-based thiol-reactive (MSTI) qHTS assay for identification of artifact compounds. (AID 1845221).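 Note: thiol-reactive compounds lower the probe fluorescence signal; nearly all actives have a fitted effect of over 65% in size.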 The gist of the method: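 Curve-fitted percent inhibition (4-parameter Hill) derived from fluorescence, Ex 525/Em 598 nm, scaled with Acetyl-MSTI and MSTI; 1 h incubation at room temperature.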
Experiment [4] can be described thus: Primary redox qHTS assay for identification of artifact compounds. (AID 1845223).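 Note: 0% = DMSO and 100% = reference compound.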 The gist of the method: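 Redox-cycling detection via DTT (250 uM final) oxidation coupled to Amplex Red (25 uM)/HRP (250 mU/mL) in HBSS. 15 min preincubation plus 30 min after DTT, room temperature. Ex/Em 525/598 nm; 4-parameter Hill fit against DMSO and 10 uM DA3003.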
For a further experiment, the system named is SKOV3. The experiment can be described thus: Primary qHTS to identify gynecologic anti-cancer compounds using libraries of approved drugs and bioactive compounds (AID 1345084). For activity change, negative = cytotoxicity: % is set by controls: 0 for no effect and ±100 for the full control effect. Note: nearly all actives have a fitted effect of over 55% in size. Note: potency is the fitted concentration of half-maximal effect. Particulars: Gynecologic cancer cell panel viability, ATPlite luminescence, 48 h; series mostly up to 57.5 µM. In outline:
(§1)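 Cytotoxicity screen measuring ATP content by luciferase luminescence. Each compound is applied at five concentrations for 48 h at 37 C with 5% CO2.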

Experiment [5] concerns Zika virus NS2B-NS3 protease (unlinked complex). Put plainly: Primary screen GU Rhodamine qHTS for Zika virus inhibitors: Unlinked NS2B-NS3 protease assay (AID 1347159). Note: % is set by controls: 0 for no effect and ±100 for the full control effect; nearly all actives have a fitted effect of over 60% in size. In outline: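 Buffer 10 mM Tris-HCl pH 8.0, 0.01% Tween 20. Unlinked protease 25 nM; compound preincubation 15 min, RT, protected from light. Substrate Rhod110, 1.5 microM; ~15% conversion in 15 min.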
For experiment [6], the target named is Cytochrome P450 2D6 (Homo sapiens) (UniProt P10635). The experiment can be described thus: Cytochrome P450 family 2 subfamily D member 6 (CYP2D6) small molecule antagonists: luciferase biochemical (cell-free) qHTS assay (AID 1645840; active = well fitted curve in the direction sought with a large enough effect in the repeat runs; an effect the other way counts as inactive or inconclusive; note: % is set by controls: 0 for no effect and ±100 for the full control effect; nearly all actives have a fitted effect of over 55% in size). In outline: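 P450-Glo CYP2D6 system: proluciferin substrate converted by enzyme to luciferin, read by luminescence proportional to activity. Enzyme-substrate mix with compound 10 min at room temperature, then NADPH regeneration 1 h before detection reagent.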

The target of experiment [7] is Cytochrome P450 2C9 (Homo sapiens) (UniProt P11712). Put plainly: Cytochrome P450 family 2 subfamily C member 9 (CYP2C9) small molecule antagonists: luciferase biochemical (cell-free) qHTS assay (AID 1645842; active = well fitted curve in the direction sought with a large enough effect in the repeat runs; an effect the other way counts as inactive or inconclusive). The gist of the method: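 P450-Glo CYP2C9 system: proluciferin substrate with enzyme in mix containing 0.4% BSA, 10 min at room temperature, then NADPH regeneration solution added and incubated 1 h at 37C. Detection reagent stopped reaction; luminescence read after 20 min as RLU.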

The nature of experiment [8]: Cytotoxicity counterscreen for inhibitors of SARS-CoV-2 cell entry (AID 1645845; calls by dose curve; note: % is set by controls: 0 for no effect and ±100 for the full control effect; nearly all actives have a fitted effect of over 50% in size). The gist of the method:
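ATP-content luminescence (ATPLite 1step, 15 min RT) read after 48 h compound exposure of Expi293F cells stably expressing human ACE2; normalized to cells-only wells and media-only wells.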
On the technique in general: Counterscreens check selectivity or assay interference.

Experiment [9] is described as follows: Primary qHTS to identify inhibitors of SARS-CoV-2 cell entry (AID 1645846; calls by dose curve; note: nearly all actives have a fitted effect of over 45% in size). Particulars: activity change, negative = inhibition: at 57.1 µM (top of the series) unless noted. In outline:
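Inhibition of spike-mediated entry was scored in human ACE2-transfected Expi293F cells. Particles were MLV-pseudotyped with Wuhan-Hu-1 S carrying a 19-aa C-terminal deletion; signal was luciferase after two days, scaled between spike PP and fusion-protein-free PP.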

The nature of experiment [10]: qHTS drug screen for cell cycle checkpoint inhibitors in PARPi-resistant BRCA-mutant ovarian cancer cell lines. (AID 1963452; calls by dose curve). The conditions noted are these: PEO1/OlaR viability, CellTiter-Glo luminescence, 96 h, stronger effect = lower value. The gist of the method:
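PEO1, PEO4 and PEO1/OlaR ovarian cancer cells, 600 per well, exposed 96 h at 37C to a dilution series. Viability read by CellTiter-Glo luminescence, normalized to DMSO and empty wells; activity summarized as Z-AUC.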

A short description of experiment [11]: P-glycoprotein substrates identified in KB-3-1 adenocarcinoma cell line, qHTS therapeutic library screen (AID 1346986). Note: nearly all actives have a fitted effect of over 60% in size. The gist of the method: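 Viability read by CellTiter-Glo after 72 h compound exposure in dose-response of KB-3-1 and KB-8-5-11 (P-gp-high) cells. Hits needed AC50 < 10 uM, >50% maximum response and curve class -1.1 to -2.4. Cherry-picks retested ± tariquidar, including pcDNA/MDR-19 HEK-293 pair.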

The nature of experiment [12]: Primary qHTS for inhibitors of nuclear receptor binding SET domain protein 2 (NSD2) in an RCH-ACV wild type WT cells (2C) (AID 1645877). Note: nearly all actives have a fitted effect of over 70% in size. Note: potency is the fitted concentration of half-maximal effect.
Another experiment deals with KB-3-1. The experiment can be described thus: Cytotoxic Profiling of Annotated Libraries Using Quantitative High-Throughput Screening (AID 1296008). For max response: % is set by controls: 0 for no effect and ±100 for the full control effect. Note: nearly all actives have a fitted effect of over 60% in size. Particulars: Five cell lines viability, CellTiter-Glo ATP luminescence, 48-72 h; max response: stronger effect = lower value. The gist of the method:
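Cytotoxicity was measured as CellTiter-Glo ATP luminescence, read after 10 min at room temperature. Compound treatment of the cells lasted 48 or 72 hr at 37 degrees Celsius in a qHTS format.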
(Cellular ATP, detected with luciferase, serves as a proxy for viable cell number.)

In the next experiment the test system is NIH3T3. The experiment can be described thus: qHTS assay to identify novel small-molecules to repurpose for Merkel cell carcinoma treatment (AID 1296009). Note: nearly all actives have a fitted effect of over 60% in size. The conditions noted are these: MCC and control cell lines, CellTiter-Glo viability, 72 h; at 44.8 µM (top of the series) unless noted. The gist of the method: (§2)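 Cell viability, measured as CellTiter-Glo luminescence, was normalized between DMSO and no-cell wells. The cells had been exposed to 8- or 11-point compound dilutions for 72 hr at 37 degree celsius.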

In a further experiment the test system is HeLa. The experiment can be described thus: Primary qHTS to identify gynecologic anti-cancer compounds using libraries of approved drugs and bioactive compounds (AID 1345084). For activity change, negative = cytotoxicity: % is set by controls: 0 for no effect and ±100 for the full control effect. Note: nearly all actives have a fitted effect of over 55% in size. Note: potency is the fitted concentration of half-maximal effect. Particulars: Gynecologic cancer cell panel viability, ATPlite luminescence, 48 h; series mostly up to 57.5 µM. The gist of the method:
as §1

In another experiment the test system is HACAT. The experiment can be described thus: qHTS assay to identify novel small-molecules to repurpose for Merkel cell carcinoma treatment (AID 1296009). Note: nearly all actives have a fitted effect of over 60% in size. The conditions noted are these: MCC and control cell lines, CellTiter-Glo viability, 72 h; at 44.8 µM (top of the series) unless noted. The gist of the method:
as §2

The subject of the next experiment is CRL-7250. The description is as above. The conditions noted are these: MCC and control cell lines, CellTiter-Glo viability, 72 h; series mostly up to 92 µM. In outline:
as §2

Values joined by “and” are separate entries in the source; they are usually repeats but may differ in a detail not shown here. Equal entries are not always repeated. Inconclusive results are not listed. Active and inactive are the calls of the source. Unless noted, calls come from the whole dose curve; as a rule, active = well fitted curve in the direction sought with a large enough effect; inconclusive = small, poorly fitted or top-dose-only effect, or another doubt; inactive = no such curve, though single readings can be large; an effect the other way counts as inactive or inconclusive.

Sequence of Glutathione peroxidase 1 (Homo sapiens) (P07203 whole entry, looked up): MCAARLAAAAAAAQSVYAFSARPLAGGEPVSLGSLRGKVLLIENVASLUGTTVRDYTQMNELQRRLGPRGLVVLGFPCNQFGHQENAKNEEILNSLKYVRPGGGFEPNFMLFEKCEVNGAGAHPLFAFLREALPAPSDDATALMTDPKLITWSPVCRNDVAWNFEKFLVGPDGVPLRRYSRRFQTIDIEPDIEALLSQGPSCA
Sequence of Cytochrome P450 2D6 (Homo sapiens) (P10635 whole entry, looked up): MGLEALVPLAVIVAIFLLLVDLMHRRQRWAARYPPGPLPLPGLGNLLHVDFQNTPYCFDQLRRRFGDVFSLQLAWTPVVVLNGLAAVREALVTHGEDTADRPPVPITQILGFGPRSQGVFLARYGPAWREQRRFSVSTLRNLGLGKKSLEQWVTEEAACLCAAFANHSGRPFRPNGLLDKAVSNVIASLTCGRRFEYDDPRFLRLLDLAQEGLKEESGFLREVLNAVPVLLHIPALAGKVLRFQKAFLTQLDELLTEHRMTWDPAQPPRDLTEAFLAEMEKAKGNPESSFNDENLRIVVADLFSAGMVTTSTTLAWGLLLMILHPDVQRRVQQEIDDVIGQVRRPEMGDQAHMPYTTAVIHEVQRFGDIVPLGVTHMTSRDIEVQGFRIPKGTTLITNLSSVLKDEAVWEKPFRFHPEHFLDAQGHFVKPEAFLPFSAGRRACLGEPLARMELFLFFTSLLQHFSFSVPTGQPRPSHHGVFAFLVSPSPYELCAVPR
Sequence of Cytochrome P450 2C9 (Homo sapiens) (P11712 whole entry, looked up): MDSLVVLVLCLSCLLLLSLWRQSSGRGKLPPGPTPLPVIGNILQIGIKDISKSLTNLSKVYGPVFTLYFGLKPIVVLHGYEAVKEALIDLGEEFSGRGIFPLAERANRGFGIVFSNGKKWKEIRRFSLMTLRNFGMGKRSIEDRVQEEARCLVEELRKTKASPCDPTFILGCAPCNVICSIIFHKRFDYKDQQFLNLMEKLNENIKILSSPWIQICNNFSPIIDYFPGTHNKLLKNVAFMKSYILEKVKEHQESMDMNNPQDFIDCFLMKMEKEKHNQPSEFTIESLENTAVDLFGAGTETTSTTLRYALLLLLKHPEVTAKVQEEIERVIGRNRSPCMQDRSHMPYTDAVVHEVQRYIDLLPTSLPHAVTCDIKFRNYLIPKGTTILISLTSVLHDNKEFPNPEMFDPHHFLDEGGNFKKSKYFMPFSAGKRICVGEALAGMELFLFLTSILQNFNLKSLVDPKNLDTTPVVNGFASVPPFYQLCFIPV

Turning to `CNC(=O)c1cc(C#N)cc(C)c1NC(=O)c1cc(Br)nn1-c1ncccc1Cl`, the Potency result (in experiment [1]; in experiment [2]; in experiment [3]; in experiment [4]; in the experiment with SKOV3) was “inactive” each time.
For `Cc1sc2c(c1C)C(c1ccc(Cl)cc1)=N[C@@H](CC(N)=O)c1nnc(C)n1-2`, the Potency result in experiment [5], in experiment [1], in experiment [6], in [7], in experiment [8] and in experiment [2] was “inactive” in each case. Besides, the Potency result in experiment [3] and in experiment [4] was “inactive” each time. Moreover, the activity change, negative = inhibition in experiment [9] is -6.24%. In addition, the Z-AUC in [10] is -0.829 (inactive) and -0.822 (inactive); in [10] (measured here: PEO1 parental Z-AUC), -0.858 and -0.588; in [10] (measured here: PEO4 Z-AUC), -1.13 and -0.593. Moreover, the Potency in the experiment with SKOV3 is 0.891 µM (active).
Consider `CN1CCN(c2nc3ccccc3nc2Cl)CC1`, for which the Potency entry in experiment [11], in experiment [5], in [1], in [12], in [2] and in [3] was “inactive” throughout. The Potency result (in experiment [4]; with HeLa) was “inactive” in each case. Also, the call in the experiment on KB-3-1 and with NIH3T3 was inactive.
Regarding `COCC(C(=O)OC1CC2CCC(C1)N2C)c1ccccc1` (centres undefined), the Potency result in [11], in [5], in experiment [1], in experiment [12], in [2] and in [3] was “inactive” each time. In addition, the Potency entry (in [4]; in the experiment with HeLa) was “inactive” in each case. For the same molecule, the molecule was called inactive in the experiment on HACAT.
In the case of `C=C1C[C@]2(O)[C@@]3(C)CCC(=O)C(C)(C)C3=C(O)C(=O)[C@@]2(C)[C@@H]2C(=O)O[C@@](C)(C(=O)OC)C(=O)[C@@]12C`, the Potency result (in [12]; in experiment [2]; in the experiment with HeLa; in the experiment on SKOV3) was “inactive” in each case. Besides, in the experiment on KB-3-1, the max response is 1.74% (inactive).
For `C=C(C)[C@@H]1[C@H]2OC(=O)[C@H]1[C@]1(O)C[C@H]3O[C@]34C(=O)O[C@H]2[C@]14C`, the Potency result in [11], in [5], in experiment [12], in experiment [2], in [3] and in [4] was “inactive” each time. The Potency result in the experiment with CRL-7250, in the experiment on HeLa and with SKOV3 was “inactive” each time. In addition, the result in the experiment on KB-3-1 and in the experiment with NIH3T3 was inactive.
Turning to `COC(=O)C1=COC(C)C2CN3CCC4(C(=O)Nc5ccccc54)C3CC12` (centres undefined), the Potency result (in experiment [5]; in experiment [12]; in experiment [2]; in experiment [3]; in [4]; in the experiment on HeLa) was “inactive” in each case. Besides, in the experiment on SKOV3, the Potency entry was “inactive”.
In the case of `Nc1ncnc2c1ncn2[C@@H]1O[C@@H]2COP(O)(=S)O[C@H]2[C@H]1O` (some centres undefined), the activity change, negative = inhibition was 2.11% [at 19.1 µM] (inactive) in [5] and 16.2% [at 10.7 µM] (inactive) in experiment [1]. Further, in experiment [3], the activity change, negative = thiol reactive is -11.9% [at 11.5 µM] (inactive). Also, the max response in the experiment with KB-3-1 is -0.196% (inactive). The activity change, negative = cytotoxicity was 5.24% [at 11.6 µM] (inactive) with HeLa and 33.4% [at 11.6 µM] (inactive) with SKOV3.
For the molecule `Cc1cccc(NC(=O)N[C@H]2CN(C)c3ccccc3C(c3ccccc3)=N2)c1`, the Potency result (in experiment [1]; in [2]; in experiment [3]; in [4]; in the experiment with HeLa; in the experiment on SKOV3) was “inactive” each time. Moreover, the Potency in [12] is 14.5 µM (active). Also, the call with HACAT was inactive.
